Assay outcomes deposited in PubChem by National Center for Advancing Translational Sciences (NCATS).
Rows were chosen to be rich in hits. Some 19% of all compounds tested hit in one or more screens of this group.
DT40 TDP1 CPT – qHTS for Inhibitors of human tyrosyl-DNA phosphodiesterase 1 (TDP1): qHTS in cells in presence of CPT; chicken DT40 Tdp1-/-;hTDP1 cells + 20 nM CPT, ATP luminescence, 48 h; Potency, µM (top dose mostly 46.2 µM), for inactives: at the highest dose activity change, negative = growth inhibition, usual class: inhibitors; hit rate 12% among 420,000; AID 686979, 2013; also: potency is read from the fitted curve at half-maximal effect; nearly all actives have a fitted effect of over 55% in size
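Cell growth measured by CellTiter-Glo luminescence after a minimum 48 h, 37 C compound exposure with 20 nM CPT in Tdp1-knockout DT40 cells stably expressing hTDP1, seeded 400/well; qHTS titration format.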
ELG1 DNA repair – qHTS screen for small molecules that inhibit ELG1-dependent DNA repair in human embryonic kidney (HEK293T) cells expressing luciferase-tagged ELG1; HEK293T ELG1-luciferase reporter, luminescence, 16 h; DNA damage induced by 5-fluorouridine; Potency, µM (highest dose often 46.1 µM), for the others: at the highest dose activity change, negative = inhibition, hits mostly inhibitors; hit rate 2.3% among 330,000; AID 504467, 2011; also: potency is read from the fitted curve at half-maximal effect; nearly all actives have a fitted effect of over 55% in size
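HEK293T cells expressing luciferase-tagged ELG1 (2,000/well) received 5-Fluorouridine plus compound or DMSO for 16 hr at 37 °C. Luciferase was read by ONE-Glo luminescence after 30 min at room temperature.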
IL-1B inflam inh – qHTS for Inhibitors of Inflammasome Signaling: IL-1-beta AlphaLISA Primary Screen; THP-1 LPS/ATP IL-1B secretion, AlphaLISA, 16 h; active compounds read low; hit rate 4.7% among 360,000; AID 743279, 2014; activity change, % at 57.5 µM; in the data active = activity change below about -50%; inconclusive = mostly about -30% to -49%
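Secreted IL-1B measured by AlphaLISA bead assay after 16 h compound exposure of THP-1 cells; compounds (final up to 57.5 uM) added 1 h before LPS (250 ng/mL) and ATP (1.25 mM) stimulation; lower signal means less secretion.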
DT40 TDP1 no CPT – qHTS for Inhibitors of human tyrosyl-DNA phosphodiesterase 1 (TDP1): qHTS in cells in absence of CPT; Potency, µM (top dose mostly 46.2 µM), inactives show at the top dose activity change, negative = growth inhibition, actives largely listed as inhibitors; hit rate 15% among 420,000; AID 686978, 2013; DT40 Tdp1-/- hTDP1 cells, no CPT, ATP luminescence, 48 h; also: potency is read from the fitted curve at half-maximal effect; nearly all actives have a fitted effect of over 55% in size
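Chicken DT40 Tdp1-/- cells complemented with human TDP1, screened without camptothecin (DMSO vehicle only), 400 cells/well. Compounds pin-transferred, cells incubated at 37 °C for at least 48 hr. Growth read as ATP-dependent luminescence (CellTiter-Glo, 30 min at RT).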
HT1080 IDH1KD tx – qHTS for induction of synthetic lethality in tumor cells producing 2HG: qHTS for the HT-1080-IDH1KD cell line | hit rate 2% among 360,000 | HT-1080 IDH1 knockdown viability, ATP luminescence, 48 h | Potency, µM (top dose mostly 46.1 µM), inactives show top-dose activity, negative = toxicity, most hits filed as cytotoxic;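 also: potency is read from the fitted curve at half-maximal effect; 0% = DMSO wells and -100% = cell-free medium wells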
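IDH1KD HT-1080 cells, 750/well, RPMI + 5% FBS; compound pinned after 2 h settling; 48 h, 37 °C; CellTiter-Glo luminescence; % activity normalised to DMSO and no-cell wells; curves fitted, classed by r2 and efficacy.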
HT1080NT lethal – qHTS for induction of synthetic lethality in tumor cells producing 2HG: qHTS for the HT-1080-NT fibrosarcoma cell line | HT-1080-NT fibrosarcoma viability, CellTiter-Glo ATP luminescence, 48 h | Potency, µM (highest dose often 46.1 µM), for inactives: at the highest dose activity, negative = less viability, usual class: cytotoxic | hit rate 1.6% among 360,000;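 also: NT is the 2HG producing partner of a matched IDH1 knockdown line; potency is read from the fitted curve at half-maximal effect; 0% = DMSO-treated cells and -100% = media-only wells without cells; nearly all actives have a fitted effect of over 55% in size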
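Luminescent CellTiter-Glo readout after 48 hours of compound exposure at 37 degrees C defined viability of HT-1080-NT cells. Activity was normalized to DMSO wells and cell-free media wells; concentration-response curves were fitted and assigned curve classes.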
* hit, by the source's call; ? = inconclusive; nt = not tested or not shown; [ ] = dose if it differs, or a comment. Unless noted, calls follow the shape of the dose curve; as a rule, active = well fitted curve in the direction sought with a large enough effect; inconclusive = small, poorly fitted or top-dose-only effect, or another doubt; inactive = no such curve, though single readings can be large; an effect the other way counts as inactive or inconclusive. Unless noted, % is scaled to controls: 0 for no effect and ±100 for the full control effect.

SMILES | DT40 TDP1 CPT | ELG1 DNA repair | IL-1B inflam inh | DT40 TDP1 no CPT | HT1080 IDH1KD tx | HT1080NT lethal
Cc1cccc(Cn2c(=O)c3c(nc4n3CCN4Cc3ccco3)n(C)c2=O)c1 | 21µM* | 21µM* | -25 | 21µM* | -15% | -1%
C/C(N[C@@H]1CSCC1O)=C1/C(=O)CC2[C@@H]1C2(C)C (stereo partly specified) | -9%[9.04 µM] | nt | nt | 5%[9.04 µM] | nt | nt
Cc1ccc(S(=O)(=O)/N=C(\N)Nc2nc(C)c3cc(C)ccc3n2)cc1 | ? | -1% | -11 | ? | ? | -14%
COCCNc1nc(Oc2ccc(NC(C)=O)cc2)c2sc(-c3ccccc3)cc2n1 | ? | nt | ? | ? | -6% | ?
Cn1nc(C(=O)NC2CCCCC2)c2c1-c1ccccc1SC2 | 26µM* | ? | 11 | ? | 10% | -1%
Cc1ccc(Cn2cnc3c(oc4ccccc43)c2=O)cc1 | -4% | nt | nt | -21% | nt | nt
C(=N/Nc1nc(-c2ccccc2)cc(-c2ccccc2)n1)/c1cccnc1 | ? | ? | -53* | 16µM* | -10% | -16%
Cc1nnc(NC(=O)c2ccc(S(=O)(=O)N3CC(C)CC(C)C3)cc2)o1 (stereo unspecified) | ? | ? | 13 | 16µM* | -12% | -18%
CCc1ccc(Nc2n[n+](-c3ccccc3)c(-c3ccc(N(CC)CC)cc3)s2)cc1 | 6.5µM* | -3% | -4 | 9.2µM* | ? | ?
Cn1c(C(=O)NCCCN2CCCC2=O)cc2c(=O)n(C)c3ccccc3c21 | -28% | ? | -10 | -2% | 10% | 8%
COc1ccc(Cc2nnc(SCC(=O)Nc3cc(Cl)ccc3C)[nH]c2=O)cc1 | -5% | 8% | 18 | ? | -7% | -1%
COC(=O)C1=C(C)N(Cc2cccnc2)C(=O)/C1=C\c1cccs1 | nt | -11% | nt | nt | nt | nt
COc1ccc(C(=O)N/C(=C\c2cn(C)c3ccccc23)C(=O)NCCCn2ccnc2)cc1 | -23% | 4% | 0 | -4% | -2% | -5%
CCCCN(Cc1ccccc1)S(=O)(=O)c1cc2c(cc1Br)CC(C)N2C(C)=O (stereo unspecified) | 18µM* | nt | 0 | 18µM* | -13% | -10%
CCc1nc2ccc(C(=O)NCc3ccc4c(c3)OCO4)cn2c1N(C)C(=O)Cc1ccccc1 | -36% | nt | 5 | 23µM* | 19% | 30%
Nc1nc(-c2nc3ccccc3[nH]2)cs1 | 23µM* | ? | 2 | ? | -9% | -13%
COC(=O)C(C(=O)OC)C(c1ccccc1)C(C(=O)c1ccccc1)[N+](=O)[O-] (stereo unspecified) | 16% | 0% | 26 | -21% | 5% | 25%
OCC1(Cc2ccccc2F)CCCN(CC2CCCCC2)C1 (stereo unspecified) | 4% | -8% | 8 | ? | 2% | 3%
CCOC(=O)C(=O)NNc1ccc(F)cc1 | 18% | ? | -14 | 0% | 8.2µM* | 12µM*
CC1(C)C(=O)C=CC(=O)C(C)(C)C(=O)C=CC(=O)C(C)(C)C2=CC=C(O2)C(C)(C)C(=O)C=CC1=O | 0.82µM* | nt | -97* | 0.82µM* | ? | 0%
CCOC(=O)C1(Cc2cccc(Cl)c2)CCCN(C(=O)c2cnn(CC)c2)C1 (stereo unspecified) | -17% | ? | 22 | -20% | -4% | 0%
C=C(C)CSc1nc2sc3c(c2c(=O)n1-c1ccc(C)cc1)CCN(C)C3 | 18µM* | 0% | -9 | 12µM* | -1% | 11%
COc1ccc(N2CCN(C(=O)CSc3nc(C)cs3)CC2)cc1 | -22% | -12% | -14 | -10% | 1% | 7%
O=C(NNc1nc(-c2ccccc2)c2cc(Br)ccc2n1)c1ccc(S(=O)(=O)N2CCOCC2)cc1 | ? | ? | -51* | ? | -4% | -4%
O=C(NCCCN1CCN(c2ccccc2F)CC1)c1ccc2nc(Cc3ccccc3)oc2c1 | ? | nt | nt | 26µM* | nt | nt
SMILES | DT40 TDP1 CPT | ELG1 DNA repair | IL-1B inflam inh | DT40 TDP1 no CPT | HT1080 IDH1KD tx | HT1080NT lethal
CCOc1ccc(S(=O)(=O)NCCC(=O)NCC(c2ccc(OC)cc2)N2CCCCC2)cc1 (stereo unspecified) | -16% | ? | -12 | -18% | -7% | -2%
O=C(CCN1C(=O)c2cccc([N+](=O)[O-])c2C1=O)NC1CCCCCC1 | 6% | 14% | -8 | -4% | 20% | 4%
CCOc1ncccc1C(=O)N1CCN(C(c2ccccc2)c2ccccc2)CC1 | 13µM* | ? | -90* | 13µM* | -28% | -27%
CCOc1ccc(OCC)c(NS(=O)(=O)c2cc(-c3cc(C)no3)ccc2C)c1 | -22% | nt | nt | -12% | nt | nt
COCCCNc1nc2c(-c3ccccc3)nnn2c2ccccc12 | -22% | nt | nt | ? | nt | nt
Cc1ccc(C)c(NC(=S)Nc2cccc3cnccc23)c1 | 15µM* | ? | 32 | 16µM* | -7% | ?
CCN1C/C(=C\c2cccc([N+](=O)[O-])c2)C(=O)/C(=C/c2cccc([N+](=O)[O-])c2)C1 | 0.65µM* | 3.3µM* | -104* | 0.92µM* | 2.3µM* | 4.1µM*
COC(=O)C[C@H]1CC[C@@H](NS(=O)(=O)c2ccc(C)cc2)[C@@H](CO)O1 | -4% | nt | 41 | 10% | 10% | 28%
CCOC(=O)c1csc(-c2ccc(OC)c(OC)c2)n1 | 23% | ? | -18 | 6% | 14% | -1%
Cc1ccc(Nc2nc(C)nc3c2oc2ccccc23)cc1 | ? | ? | nt | ? | -18% | -17%
COC(=O)c1ccc(NC(=O)C(=O)NCC(c2cccnc2)N2CCN(c3ccccc3)CC2)cc1 (stereo unspecified) | -20% | nt | nt | -19% | nt | nt
O=C(COc1nsnc1N1CCOCC1)N/N=C/c1ccccc1O | 4.6µM* | ? | 48 | 2.6µM* | 15µM* | ?
CCOc1ccc(C(=O)N(CN2CCCC2=O)c2ccc(C)cc2)cc1 | 8.2µM* | ? | 9 | 23µM* | -1% | -4%
Cc1nc(N2CCN(C(=O)c3ccco3)CC2)c2c3c(sc2n1)CCCC3 | ? | 18µM* | -9 | 15µM* | ? | ?
Cc1cc(C)c(OCCn2ccnc2)c(C)c1 | 6.5µM* | -11% | 75 | 5.2µM* | -12% | -3%
